Measured values published in PubChem BioAssay AID1159580 (chemical genetic matrix, 2015).
Among all 5,500 compounds or so, about 2,000 (36%) were called active. Inconclusive results (about 18%) are left out. Rule as the data show it: active = normalized growth mostly below about 0.91 (no sharp cut-off); inconclusive = no clear call, values can overlap the other calls; inactive = mostly above about 0.92. Some of the results follow.

Experiment: chemical genetic growth profiling, strain panel (AID 1159580);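 also: tested at 20 µM; growth read once vehicle control cultures reached saturation at 30 °C; 1 = growth at the plate median or of vehicle wells; lower values mean less growth of the strain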
Conditions: S. cerevisiae deletion strains, growth OD

Measured: normalized growth

CO[C@H]1[C@@H](O)[C@@H](C)O[C@H](O[C@H]2CCC3(C)C4CCC5(C)[C@@H](C6=CC(=O)OC6)CC[C@]5(O)[C@@H]4CC[C@]3(O)C2)[C@@H]1O (stereo not given in full)
inactive: locus YAL021C, strain ccr4, hits give low values 0.993 | locus YAL026C, strain drs2, hits give low values 1.04 | locus YAL030W, strain snc1, hits give low values 1.03 | locus YBL061C, strain skt5, hits give low values 1.05 | locus YBR009C, strain hhf1, hits give low values 1.02 | locus YBR023C, strain chs3, hits give low values 1.03 | locus YBR171W, strain sec66, hits give low values 1.03 | locus YBR231C, strain swc5, hits give low values 1.02 | locus YBR279W, strain paf1, hits give low values 1.02 | locus YCL011C, strain gbp2, hits give low values 1.03 | locus YCL016C, strain dcc1, hits give low values 1.02 | locus YCL061C, strain MRC1, hits give low values 1.02 | locus YCL069W, strain vba3, hits give low values 1.02 | locus YCR088W, strain abp1, hits give low values 1.02 | locus YDL005C, strain med2, hits give low values 1.03 | locus YDL040C, strain nat1, hits give low values 1 | locus YDR001C, strain nth1, hits give low values 1.02 | locus YDR069C, strain doa4, hits give low values 1.03 | locus YDR137W, strain rgp1, hits give low values 1.04 | locus YDR159W, strain sac3, hits give low values 1.04 | locus YDR195W, strain ref2 1.01 | locus YDR297W, strain sur2, hits give low values 1.04 | locus YDR334W, strain swr1, hits give low values 1.02 | locus YDR335W, strain msn5, hits give low values 1.02 | locus YDR392W, strain spt3, hits give low values 1.02 | locus YEL003W, strain gim4, hits give low values 1.02 | locus YEL037C, strain rad23, hits give low values 1.02 | locus YEL061C, strain CIN8 (second series), hits give low values 1.02 | locus YER015W, strain faa2, hits give low values 1.02 | locus YER016W, strain bim1, hits give low values 1.02 | locus YER111C, strain swi4, hits give low values 1.03 | locus YER155C, strain BEM2 (second series), hits give low values 1.04 | locus YFR010W, strain ubp6, hits give low values 1.04 | locus YGL167C, strain pmr1, hits give low values 1.03 | locus YGL173C, strain kem1, hits give low values 1.04 | locus YGL227W, strain vid30, hits give low values 1.01 | locus YGL240W, strain doc1, hits give low values 1.04 | locus YGL253W, strain hxk2, hits give low values 1.03 | locus YHR013C, strain ard1, hits give low values 1.04 | locus YHR027C, strain rpn1, hits give low values 1.05 | locus YHR030C, strain SLT2, hits give low values 1.05 | locus YHR079C, strain IRE1, hits give low values 1.08 | locus YHR142W, strain chs7, hits give low values 1.03 | locus YJL092W, strain hpr5, hits give low values 1.02 | locus YJL095W, strain BCK1 (second series), hits give low values 1.02 | locus YJL095W, strain BCK1, hits give low values 1.04 | locus YJL115W, strain asf1, hits give low values 1.04 | locus YJL129C, strain trk1, hits give low values 1.03 | locus YJL154C, strain vps35, hits give low values 1.02 | locus YJL164C, strain tpk1, hits give low values 1.01 | locus YJL166W, strain qcr8, hits give low values 1.03 | locus YJL187C, strain SWE1, hits give low values 1.03 | locus YJR066W, strain TOR1, hits give low values 1.01 | locus YKL160W, strain elf1, hits give low values 1.01 | locus YKR026C, strain gcn3, hits give low values 1.02 | locus YKR091W, strain srl3, hits give low values 1.02 | locus YLL001W, strain dnm1, hits give low values 1.03 | locus YLL026W, hits give low values 1.03 | locus YLL041C, strain sdh2, hits give low values 1.02 | locus YLR027C, strain aat2, hits give low values 1 | locus YLR113W, strain HOG1, hits give low values 0.976 | locus YLR221C, strain rsa3, hits give low values 1.03 | locus YLR258W, strain gsy2, hits give low values 1 | locus YLR262C, strain YPT6 (second series), hits give low values 1.03 | locus YLR320W, strain mms22, hits give low values 1.03 | locus YLR342W, strain FKS1, hits give low values 1.03 | locus YLR357W, strain rsc2, hits give low values 1.06 | locus YLR370C, strain arc18, hits give low values 1.01 | locus YLR384C, strain iki3, hits give low values 1.04 | locus YML120C, strain ndi1, hits give low values 1.01 | locus YMR058W, strain fet3, hits give low values 1.03 | locus YMR125W, strain sto1, hits give low values 1.03 | locus YMR129W, hits give low values 1.02 | locus YMR205C, strain PFK2, hits give low values 1.06 | locus YMR231W, strain pep5, hits give low values 1 | locus YNL071W, strain lat1, hits give low values 1.02 | locus YNL183C, strain NPR1, hits give low values 1 | locus YNL209W, strain ssb2, hits give low values 1.02 | locus YNL248C, strain rpa49, hits give low values 1.03 | locus YNL322C, strain KRE1 (second series), hits give low values 1.02 | locus YNR049C, strain mso1, hits give low values 1.04 | locus YOR001W, strain rrp6, hits give low values 1.03 | locus YOR070C, strain gyp1, hits give low values 1.02 | locus YOR080W, strain dia2, hits give low values 1.04 | locus YOR083W, strain WHI5, hits give low values 1.02 | locus YOR106W, strain vam3, hits give low values 1.03 | locus YOR231W, strain MKK1, hits give low values 1.04 | locus YOR265W, strain rbl2, hits give low values 1.04 | locus YOR270C, strain vph1, hits give low values 1.08 | locus YOR290C, strain snf2, hits give low values 1.01 | locus YPL051W, strain arl3, hits give low values 1.01 | locus YPL078C, strain atp4, hits give low values 1.02 | locus YPL106C, strain sse1, hits give low values 1.02 | locus YPL240C, strain hsp82, hits give low values 1.01 | locus YPL256C, strain CLN2, hits give low values 1.08
